{
  "source": "PubChem BioAssay (NCATS)",
  "note": "Records with an inconclusive call do not appear. A call without a number means that no potency is given here. Activity calls are given as the source filed them. The call rests on the fitted dose curve; in most records, active means well fitted inhibition curve with a large enough effect; inconclusive means small, poorly fitted or top-dose-only effect, or effect the other way; inactive means flat fitted curve, though single readings scatter. Potency means the concentration at half of the fitted maximal effect.",
  "data": [
    {"test": "qHTS for Inhibitors of Plasmodium falciparum (GB4) proliferation (AID 504315); further: nearly all actives have a fitted effect of over 50% in size", "conditions": "P. falciparum GB4 in erythrocytes, SYBR Green DNA, 72 h; series mostly up to 6.7 µM", "excerpt": "Plasmodium falciparum is a virulent malarial parasite that kills 1-2 million people worldwide each year. Malaria not only inflicts tremendous suffering and morbidity on the human population, but has dramatically influenced the course of civilization with profound sociological and economic implications (Shah, S. 2010). Transmitted by mosquitoes, the sporozoite form of the parasite enters the blood stream to infect hepatocytes, where they become merozoites that infect red blood cells (erythrocytes). Within erythrocytes, merozoites begin a […] cycle of growth and division, after which the parasite is released to infect new red blood cells. Gametocytes, which form within erythrocytes as well, circulate in the bloodstream and are ingested by the mosquito, thereby completing the life cycle (see CDC website). To profile malarial lines for differential chemical responses and to identify inhibitors of malarial growth, an assay that measures P. falciparum growth and replication within erythrocytes was employed. This assay uses a DNA binding fluorescent dye (SYBR Green) to detect parasite DNA following cell lysis. Because mature erythrocytes lack DNA, only Plasmodium-derived DNA is detected. The P. falciparum line cp250, derived from a malarial isolate from Cambodia, (Mu, J., et al. 2010) was added to the panel of lines, Dd2, HB3, 7G8 and GB4 in this study. Laboratory of Assay Development and Screening Technology [ADST] and NIH Chemical Genomics Center [NCGC] Boston University, Chemistry Department, Center for Chemical Methodology and Library Development [CMLD-BU] NIH National Institute of Allergy and Infectious Diseases [NIAID]\nADST Assay Protocol Summary: The 1536-well SYBR Green viability assay was based on the method of Bennett et al (2004) and described previously in 1536-well format (Yuan J., et al. 2009). For screening 3 ul culture medium was dispensed into 1536 well black clear bottom plates (Aurora Biotechnologies) using a Multidrop Combi (Thermo Fisher Scientific Inc.), 23 nL compounds in DMSO were added by a pin transfer (Cleveland, P.H. and Koutz, P.J, 2005) using a pin tool-based delivery system (Kalypsys), and 5 ul of erythrocytes infected with P. falciparum one of five lines (cp250, Dd2, HB3, 7G8 or GB4, 0.3% parasitemia, 2.5% hematocrit final concentration) were added. The plates were incubated at 37C in a humidified incubator in 5% CO2 for 72 h, and 2 ul lysis buffer (20 mM Tris HCl, 10 mM EDTA, 0.16% saponin, 1.6% triton X, 10X SYBR Green I (supplied as 10,000X final concentration by Invitrogen) was added to each well. The plates were mixed for 25 sec with gentle shaking and incubated overnight at room temperature in the dark. The following morning, fluorescence intensity at 485(14) nm excitation and 535(25) nm emission wavelengths was measured on an EnVision (Perkin Elmer) plate reader. Plate reads were normalized relative to the control inhibitor (0.29 uM artemisinin) and vehicle (DMSO) wells present on each plate and then corrected by an algorithm using vehicle-only control plates at the beginning and end of the compound plate stack. References Shah, S. (2010). The Fever: how malaria has ruled humankind for 500,000 years. New York, Sarah Crichton Books. CDC web site, http://www.cdc.gov/malaria/about/biology/index.html Mu, J., Myers, R.A., Jiang, H., Liu, S., Ricklefs, S., Waisberg, M., Chotivanich, K., Wilairatana, P., Krudsood, S., White, N.J., et Plasmodium falciparum genome-wide scans for positive selection, recombination hot spots and resistance to antimalarial drugs Nature Genetics 2010, 42, pp 268-271 Bennett TN, Paguio, M., Gligorijevic, B., Seudieu, C., Kosar, A. D., Davidson, E., and Roepe, P. D. Novel, rapid, and inexpensive cell-based quantification of antimalarial drug efficacy Antimicrobial Agents Chemother. 2004, 48(5): pp 1807-10 Yuan J, Johnson RL, Huang RL, Wichterman J, Jiang HY, Hayton K, Fidock DA, Wellems TE, Inglese J, Austin CP, Su XZ. […]", "values": [
      {"smiles": "COc1cc(OC)c2c(c1)OC1Cc3cc(OC)c(OC)cc3C2O1", "note": "(stereo not given)", "Potency": "inactive"},
      {"smiles": "CC(C)(C)c1nc(-c2ccccc2)oc1Nc1ccc2ccccc2c1", "Potency": "1900 nM (active)"},
      {"smiles": "Cc1cc2c(c(=O)n1Cc1ccccc1)[C@H]1O[C@](CCCCN3C(=O)c4ccccc4C3=O)(Cc3c1ccc1ccccc31)O2", "Potency": "1510 nM (active)"},
      {"smiles": "COc1ccc(C=CC2=C[C@]3(C)C[C@]2(C)[C@H](c2ccc(OC)cc2)CC3=O)cc1", "Potency": "1690 nM (active)"},
      {"smiles": "C#CCNC(=O)[C@H]1C=C(OC)C(=O)C[C@H]2c3ccccc3C[C@]12C", "Potency": "inactive"},
      {"smiles": "C#CCN1C(=O)CC[C@@]23C1=NC(C(=O)OC)=C(C(=O)OC)[C@@H]2N(Cc1ccccc1)c1ccccc13", "Potency": "inactive"},
      {"smiles": "CC(C)(C)c1ccc(O[C@@H]2[C@H](O)CO[C@H]2C=CC#Cc2ccccc2)cc1", "Potency": "inactive"},
      {"smiles": "CCOC(=O)CN1C(=O)NC(c2cccc(F)c2)C(C(C)=O)=C1C", "note": "(stereo not given)", "Potency": "inactive"},
      {"smiles": "O=C1CCCC=C1C(O)CCOCc1ccccc1", "note": "(stereo not given)", "Potency": "inactive"},
      {"smiles": "CCCCC#C[C@@H]1C=C[C@H](Oc2ccc(C(=O)OC)cc2)[C@@H](COC(=O)OCC)O1", "Potency": "inactive"},
      {"smiles": "CC(=O)OC[C@H]1O[C@H](CC=NO[C@@H](C)c2cn([C@H](CO)Cc3ccccc3)nn2)C=C[C@@H]1OC(C)=O", "Potency": "inactive"},
      {"smiles": "C=CCOC(=O)C(C(C)=O)[C@@H](NC(=O)OC)c1ccco1", "note": "(stereo not given in full)", "Potency": "inactive"},
      {"smiles": "COCCN1C(=NCCc2cccnc2)NC(c2ccccc2)C(C(=O)OC)=C1C", "note": "(stereo not given)", "Potency": "inactive"},
      {"smiles": "C=CC[C@@H]1C=C[C@@H](ON=C2[C@H]3CCn4c(=O)n(-c5ccccc5)c(=O)n4[C@@H]3[C@H](O)[C@@H]3O[C@H]23)[C@@H](CO)O1", "Potency": "inactive"},
      {"smiles": "Cc1ccc([S+](=O)([O-])N[C@@H]2COC(=O)CC=C[C@H](C)COC(=O)N[C@@H](C)C(=O)CC=C[C@H]2C)cc1", "Potency": "inactive"},
      {"smiles": "CCN1C(=O)N(C)C(c2ccccc2)C(C(C)=O)=C1C", "note": "(stereo not given)", "Potency": "inactive"},
      {"smiles": "Cc1ccc(S(=O)(=O)OC[C@@H]2CN3[C@H](c4ccc(Br)cc4)[C@H](C)CC[C@H]3C(=O)O2)cc1", "Potency": "inactive"},
      {"smiles": "COC(=O)N(C=Cc1ccc(OC)cc1)CCc1ccc(OC)c(OC)c1", "Potency": "inactive"},
      {"smiles": "COC(=O)[C@@H]1CC23C(=NC(c4ccc([N+](=O)[O-])cc4)=C(C(F)(F)F)[C@@H]2N(C)c2ccccc23)N1C(C)=O", "note": "(stereo not given in full)", "Potency": "inactive"},
      {"smiles": "CC(C)[C@@H](OCc1ccccc1)[C@H](C)C=NO[C@H](C)c1cn([C@@H]2COC[C@@H]2O)nn1", "Potency": "inactive"},
      {"smiles": "COCCN1C(=O)NC(c2ccc(Br)cc2)C(C(C)=O)=C1C", "note": "(stereo not given)", "Potency": "inactive"},
      {"smiles": "CC1(OC(=O)C2CCCC2)C(=O)C=C2C=C3CCCCN3C=C2C1=O", "note": "(stereo not given)", "Potency": "inactive"},
      {"smiles": "CC1(O)C(=O)C=C2C=C(c3ccc(C#N)cc3)OC=C2C1=O", "note": "(stereo not given)", "Potency": "inactive"},
      {"smiles": "C#CCN1C(=O)CC[C@@]23C1=NC(C(=O)OC)=C(C(=O)OC)[C@@H]2N(CC=C(C)C)c1ccccc13", "Potency": "inactive"},
      {"smiles": "C#CCCCON=C1C[C@@H](O)[C@H](O)[C@H]2[C@@H]3C(=O)N(c4ccc(F)cc4F)C(=O)[C@@H]3CC[C@@H]12", "Potency": "inactive"},
      {"smiles": "CC(C)[C@@H](OCc1ccccc1)[C@H](C)C=NOC[C@@H](O)COCc1ccco1", "Potency": "inactive"},
      {"smiles": "CCC(=O)OC1(C)C(=O)C=C2C=C(c3ccc(C#N)cc3)OC=C2C1=O", "note": "(stereo not given)", "Potency": "inactive"},
      {"smiles": "COC(=O)C12C[C@H](C)C3C(C)C(c4ccccc4C31)N2C(=O)C(F)(F)F", "note": "(stereo not given in full)", "Potency": "inactive"},
      {"smiles": "CC#CCN1C(=O)N(C)C(c2ccccc2)C(C(=O)OC)=C1C", "note": "(stereo not given)", "Potency": "inactive"},
      {"smiles": "CCOC(=O)C(C)=NNC(C)=O", "Potency": "inactive"},
      {"smiles": "COC(=O)c1ccc(CN2C(=O)C3(CC(C)=C[C@@H](C)O3)c3c(Br)cccc32)cc1", "note": "(stereo not given in full)", "Potency": "inactive"},
      {"smiles": "C[C@@H]1C=CCCO[C@]12C(=O)N(CC1CC1)c1ccccc12", "Potency": "inactive"},
      {"smiles": "C=CCOC(=O)N[C@@H](c1cccs1)C(C(C)=O)C(C)=O", "Potency": "inactive"},
      {"smiles": "CCN1C(=O)[C@@H]2[C@H]3[C@H](O)[C@H](O)CC(=NOC[C@@H](O)COCc4ccco4)[C@@H]3CC[C@H]2C1=O", "Potency": "inactive"},
      {"smiles": "CCC(=O)C[C@@H](NC(=O)OC)c1ccccc1", "Potency": "inactive"},
      {"smiles": "CC(C)OC(=O)CC(NC(=O)OC(C)(C)C)c1ccccc1", "note": "(stereo not given)", "Potency": "inactive"},
      {"smiles": "COc1cccc([C@@H]2Oc3ccc(OC)cc3[C@H](O)[C@@H]2O)c1", "Potency": "inactive"},
      {"smiles": "COC(=O)[C@@H]1C[C@@]23C(=NN=C(SC)C2Nc2ccccc23)N1C(C)=O", "note": "(stereo not given in full)", "Potency": "inactive"},
      {"smiles": "CCN1C(=NCc2cc(OC)c(OC)c(OC)c2)NC(c2ccccc2)C(C(=O)OC)=C1C", "note": "(stereo not given)", "Potency": "inactive"},
      {"smiles": "COC(=O)CC=C[C@@H](C)[C@@H](C=NOCC[C@@H]1C=C[C@H](OC(C)=O)[C@@H](COC(C)=O)O1)NS(=O)(=O)c1ccc(C)cc1", "Potency": "inactive"}
    ]}
  ]
}
